Sampled rows, rich in hits. Any-hit rate of the full collection: about 1.2%.
Avidin fluor – avidin bead compound fluorescence profile. AID 1775. Avidin beads, compound fluorescence 488/530 nm, flow cytometry; active compounds read high. fluorescence (KMESF) at 10 µM. 220,000 compounds, 0.38% hits; in the data active = fluorescence above about 47
RGS7-Gao reg – modulates binding of RGS7 to human Galphao | Multiplexed bead flow cytometry; actives lie on both sides | binding response (% of control), % at 10 µM | P09471 | 220,000 compounds, 0.35% hits; in the data active = binding response below about 49% or above about 150%; inconclusive = no clear call, values can overlap the other calls; inactive = in between;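 also: fluorescent Galphao held in activated GDP-AlF4 state binding bead-coupled RGS7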
Target sequence (P09471 whole entry, looked up): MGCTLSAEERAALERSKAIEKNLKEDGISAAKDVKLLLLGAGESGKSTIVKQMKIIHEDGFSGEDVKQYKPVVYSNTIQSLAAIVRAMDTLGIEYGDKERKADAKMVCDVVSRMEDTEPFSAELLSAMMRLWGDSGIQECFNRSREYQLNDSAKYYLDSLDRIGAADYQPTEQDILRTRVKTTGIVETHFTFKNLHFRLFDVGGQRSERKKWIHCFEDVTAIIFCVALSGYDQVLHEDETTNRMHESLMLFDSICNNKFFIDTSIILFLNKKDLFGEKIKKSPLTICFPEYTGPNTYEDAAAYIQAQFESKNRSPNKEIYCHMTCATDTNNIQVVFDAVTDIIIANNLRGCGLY
GSH fluor – compound fluoresces at 488/530 nm on GSH beads; GSH beads flow cytometry, compound fluorescence 488/530 nm; active compounds read high; 190,000 compounds, 0.25% hits; fluorescence (KMESF) at 10 µM; AID 1776; in the data active = fluorescence above about 89;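 also: glutathione beads carrying GST-tagged Bcl family fusion proteins plus one bare bead set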
RGS4-Gao reg – modulates binding of RGS4 to human Galphao; AID 1415; Multiplexed bead flow cytometry; actives lie on both sides; binding response (% of control), % at 10 µM; 220,000 compounds, 0.33% hits; P09471; in the data active = binding response below about 49% or above about 150%; inactive = in between;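 also: fluorescent Galphao activated with aluminum fluoride binding bead-coupled RGS4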
RGS8-Gao reg – regulators of human RGS8-Galphao interaction; 220,000 compounds, 0.34% hits; multiplexed bead flow cytometry, RGS8-Galphao binding; actives lie on both sides; AID 1423; P09471; response (percent of control binding), % at 10 µM; in the data active = response below about 60% or above about 140%; inactive = in between;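 also: Galphao activated as the GDP aluminium fluoride complex binding bead-coupled RGS8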
RGS16-Gao HTS – modulates binding between human RGS16 and Galphao; bead-based flow cytometry RGS16-Galphao binding, fluorescence; actives lie on both sides; 220,000 compounds, 0.38% hits; binding response (% of control), % at 10 µM; call rule not given here;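 also: Galphao activated by GDP with aluminum fluoride before binding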
Target sequence (O15492 whole entry, looked up): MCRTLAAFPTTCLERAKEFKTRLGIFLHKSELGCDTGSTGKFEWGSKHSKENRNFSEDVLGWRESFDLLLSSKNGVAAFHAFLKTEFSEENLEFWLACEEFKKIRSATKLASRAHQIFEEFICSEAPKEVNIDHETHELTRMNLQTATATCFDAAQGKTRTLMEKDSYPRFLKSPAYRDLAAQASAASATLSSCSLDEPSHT
Target sequence (P09471 whole entry, looked up): as the sequence (P09471 whole entry, looked up) above
A number is an active result.

`Cc1ccc2nc(-c3cccnc3)c(Nc3ccccc3C)n2c1` gave Avidin fluor inactive, RGS7-Gao reg inactive, GSH fluor inactive, RGS4-Gao reg inactive, RGS8-Gao reg inactive and RGS16-Gao HTS inactive.
Screening O=C(NNS(=O)(=O)c1ccc(F)cc1)c1ccc(S(=O)(=O)N2CCCCC2)cc1 returned Avidin fluor inactive, RGS7-Gao reg inactive, GSH fluor inactive, RGS4-Gao reg inactive, RGS8-Gao reg inactive and RGS16-Gao HTS inactive.
`CC1CCc2c(sc(NC(=O)c3ccccc3C(=O)O)c2C#N)C1` (stereo not drawn) gave Avidin fluor 64, RGS7-Gao reg inactive, GSH fluor inactive, RGS4-Gao reg inactive, RGS8-Gao reg inactive and RGS16-Gao HTS inactive.
For C[C@@H]1CCC[C@H](C)N1Cc1nc(Cc2ccccc2Cl)no1 the results were Avidin fluor inactive, RGS7-Gao reg inactive, GSH fluor inactive, RGS4-Gao reg inactive, RGS8-Gao reg inactive and RGS16-Gao HTS inactive.
`C[C@H](NC(=O)c1ccccc1Cl)C(=O)NCc1cccs1` gave Avidin fluor inactive, RGS7-Gao reg inactive, GSH fluor inactive, RGS4-Gao reg inactive, RGS8-Gao reg inactive and RGS16-Gao HTS inactive.
For O=C(CN1C(=O)c2ccccc2C1=O)OCC(=O)N1CCc2ccccc2C1 the results were Avidin fluor inactive, RGS7-Gao reg inactive, GSH fluor 268, RGS4-Gao reg inactive, RGS8-Gao reg inactive and RGS16-Gao HTS inactive.
CC(C)(CNS(=O)(=O)c1ccc(F)cc1)CNS(=O)(=O)c1ccc(F)cc1 was read as Avidin fluor 51, RGS7-Gao reg inactive, GSH fluor inactive, RGS4-Gao reg inactive, RGS8-Gao reg inactive and RGS16-Gao HTS inactive.
O=C(CSC1c2ccccc2C(=O)N1c1ccccc1)N1CCOCC1 (stereo not drawn) was read as Avidin fluor inactive, RGS7-Gao reg inactive, GSH fluor inactive, RGS4-Gao reg inactive, RGS8-Gao reg inactive and RGS16-Gao HTS inactive.
`CCOC(=O)c1ccc2nc(C)c(CCC(C)=O)c(Cl)c2c1` gave Avidin fluor inactive, RGS7-Gao reg 19, GSH fluor inactive, RGS4-Gao reg 19, RGS8-Gao reg 11 and RGS16-Gao HTS 8.4.
For CCOC(=O)c1cc(-c2ccc(C#N)cc2)nc2c1c(C)nn2CCC#N the results were Avidin fluor inactive, RGS7-Gao reg inactive, GSH fluor inactive, RGS4-Gao reg inactive, RGS8-Gao reg inactive and RGS16-Gao HTS inactive.
Cc1ccc(C)c(/C(O)=C2\C(=O)C(=O)N(Cc3cccnc3)C2c2cccnc2)c1 (stereo not drawn) was read as Avidin fluor 49, RGS7-Gao reg inactive, GSH fluor inactive, RGS4-Gao reg inactive, RGS8-Gao reg inactive and RGS16-Gao HTS inactive.
Screening COc1ccccc1NS(=O)(=O)c1ccc(OC)c(OC)c1 returned Avidin fluor 113, RGS7-Gao reg inactive, GSH fluor inactive, RGS4-Gao reg inactive, RGS8-Gao reg inactive and RGS16-Gao HTS inactive.
Cc1ccc(S(=O)(=O)Nc2ccc3nc(N)sc3c2)cc1 was read as Avidin fluor 49, RGS7-Gao reg inactive, GSH fluor inactive, RGS4-Gao reg inactive, RGS8-Gao reg inactive and RGS16-Gao HTS inactive.
CCn1c(SCC(=O)Nc2ccc(-c3nc4ccc(C)cc4s3)cc2)nnc1-c1ccccc1 was read as Avidin fluor 256, RGS7-Gao reg inactive, GSH fluor inactive, RGS4-Gao reg inactive, RGS8-Gao reg inactive and RGS16-Gao HTS inactive.
For COc1cc(C(=O)COC(=O)CNC(=O)C2CCCCC2)cc(OC)c1OC the results were Avidin fluor 53, RGS7-Gao reg inactive, GSH fluor inactive, RGS4-Gao reg inactive, RGS8-Gao reg inactive and RGS16-Gao HTS inactive.
O=C(NCCN1CCOCC1)c1cc2sccc2n1Cc1ccc(Cl)cc1 was read as Avidin fluor 52, RGS7-Gao reg inactive, GSH fluor inactive, RGS4-Gao reg inactive, RGS8-Gao reg inactive and RGS16-Gao HTS inactive.
`CC1Oc2ccccc2N(CC(=O)NCC2CCCO2)C1=O` (stereo not drawn) gave Avidin fluor 54, RGS7-Gao reg inactive, GSH fluor inactive, RGS4-Gao reg inactive, RGS8-Gao reg inactive and RGS16-Gao HTS inactive.
`COc1ccccc1NC(=O)Nn1cnnc1` gave Avidin fluor inactive, RGS7-Gao reg inactive, GSH fluor 242, RGS4-Gao reg inactive, RGS8-Gao reg inactive and RGS16-Gao HTS inactive.
Cc1ccc(C(C(=O)NC2CCCCC2)N(CC2CCCO2)C(=O)CNC(=O)c2ccco2)cc1 (stereo not drawn) was read as Avidin fluor inactive, RGS7-Gao reg inactive, GSH fluor inactive, RGS4-Gao reg inactive, RGS8-Gao reg inactive and RGS16-Gao HTS inactive.
COc1cc(OC)cc(C(=O)N[C@H](C(=O)OCC(=O)Nc2ccc(F)c(F)c2F)C(C)C)c1 was read as Avidin fluor inactive, RGS7-Gao reg inconclusive, GSH fluor inactive, RGS4-Gao reg inactive, RGS8-Gao reg inactive and RGS16-Gao HTS inactive.
For COc1ccc(NC(=O)Cc2ccc(C)c(C)c2)cc1Cl the results were Avidin fluor inactive, RGS7-Gao reg inactive, GSH fluor inactive, RGS4-Gao reg inactive, RGS8-Gao reg inactive and RGS16-Gao HTS inactive.
Cc1oc(C)c2c(=O)ccc3c(c12)OC(N)=C(C#N)C3c1ccccc1Cl (stereo not drawn) was read as Avidin fluor inactive, RGS7-Gao reg inactive, GSH fluor 138, RGS4-Gao reg inactive, RGS8-Gao reg inactive and RGS16-Gao HTS inactive.
COc1ccccc1N1CCN(C(=O)CSc2nc(C)c(Cc3ccccc3)c(=O)[nH]2)CC1 was read as Avidin fluor 78, RGS7-Gao reg inactive, GSH fluor inactive, RGS4-Gao reg inactive, RGS8-Gao reg inactive and RGS16-Gao HTS inactive.
CC(=O)N1CC2([N+](=O)[O-])CN(C(C)=O)CC([N+](=O)[O-])(C1)C2(C)C was read as Avidin fluor inactive, RGS7-Gao reg inactive, GSH fluor inactive, RGS4-Gao reg inactive, RGS8-Gao reg inactive and RGS16-Gao HTS inactive.
Screening O=C(CN1CCOCC1)n1c2ccccc2c2ccccc21 returned Avidin fluor inactive, RGS7-Gao reg inactive, GSH fluor 256, RGS4-Gao reg inactive, RGS8-Gao reg inactive and RGS16-Gao HTS inactive.
For O=C1CC(=O)CC(c2ccccc2)C1 the results were Avidin fluor inactive, RGS7-Gao reg inactive, GSH fluor inactive, RGS4-Gao reg inactive, RGS8-Gao reg inactive and RGS16-Gao HTS inactive.
For O=C(O)c1ccccc1CSc1ccccn1 the results were Avidin fluor inactive, RGS7-Gao reg inactive, GSH fluor inactive, RGS4-Gao reg inactive, RGS8-Gao reg inactive and RGS16-Gao HTS inactive.
Cc1ccc(NC(=O)NC(=O)N(C(C)C)S(=O)(=O)c2ccc(C)cc2)cc1 was read as Avidin fluor inactive, RGS7-Gao reg inactive, GSH fluor inactive, RGS4-Gao reg inactive, RGS8-Gao reg inactive and RGS16-Gao HTS inactive.
Screening COc1cc(C(=O)NNC(=S)NC(=O)c2ccc(Cl)cc2)cc(OC)c1OC returned Avidin fluor inactive, RGS7-Gao reg inactive, GSH fluor 446, RGS4-Gao reg inactive, RGS8-Gao reg inactive and RGS16-Gao HTS inactive.
CC(=O)NNC(=S)NCCc1ccccc1 was read as Avidin fluor 96, RGS7-Gao reg inactive, GSH fluor inactive, RGS4-Gao reg inactive, RGS8-Gao reg inactive and RGS16-Gao HTS inactive.
Screening Cc1cc(-c2ccccc2)n2nc(N)nc2n1 returned Avidin fluor inactive, RGS7-Gao reg inconclusive, RGS4-Gao reg inactive, RGS8-Gao reg inactive and RGS16-Gao HTS inactive.

Screening data deposited in PubChem BioAssay by NMMLSC.
